Laboratory results published in ChEMBL document CHEMBL3988442, “University of Dundee, Small-Polar-MMV Screening Library” (2021).
In all, about 48,000 compounds went through this assay and about 13,000 (27%) showed an effect of 50% or more. The list shows a part of the results.

Tested on: Wolbachia pipientis
Assay: Anti-Wolbachia Cell-Based Screen
Format: functional
Parameters: scale not given: in the data most compounds retested in dose-response had high values
Conditions: 5 µM

| SMILES | Percent Effect [%] |
| --- | --- |
| COc1ccc(NC(=O)CSC(F)(F)F)cn1 | 1.311 |
| CCOCc1nnc(NCc2ccsc2)o1 | -11.46 |
| O=C(CO)N1CC2(CCN(c3ccccc3)C2)C1 | -2.652 |
| CN1CCN(CCc2ncnn2-c2ccc3c(c2)OCO3)CC1 | -0.8313 |
| Cc1nnc(NC(=O)NCc2ccnc(N(C)C)c2)s1 | 99.1 |
| O=C(NCCOCCO)c1cnc(-c2ccccc2)nc1O | -4.282 |
| CCc1ccc2c(C3CN(C(C)=O)C3)ncn2c1 | -3.623 |
| CN1CCN(Cc2cccnc2)C2(CCN(Cc3ccoc3)C2)C1=O.O=C(O)C(F)(F)F.O=C(O)C(F)(F)F.O=C(O)C(F)(F)F (stereo not drawn) | -11.48 |
| CNC(=O)CN1CCC(c2nn(C)c(=O)n2-c2ccccc2)CC1 | 1.276 |
| CCc1ccc(C2CCCCCN2C(=O)CNC(=O)NC2CC2)o1 (stereo not drawn) | -27.64 |
| N#Cc1ccc(OCCOc2ccccc2C(=O)N2CCOCC2)cc1 | 2.422 |
| COc1cc2[nH]c(=O)c(CN3CCC[C@@H]3C(N)=O)cc2c(OC)c1OC | -9.081 |
| COc1ccc2cccc(CC(=O)NCc3nccc(N)n3)c2c1 | -13.23 |
| CNC(=O)CCOC(=O)c1cccc(-n2ccc(C(F)(F)F)n2)c1 | -14.03 |
| Cc1ccc(F)c(C(=O)Nc2cccc(CCN3CCCC3)c2)c1 | -3.643 |
| CC(Cn1cccn1)NC(=O)Cc1cccs1 (stereo not drawn) | 8.385 |
| O=C(O)c1cc(N2C[C@H](NC(=O)C3CCOCC3)[C@@H](C3CC3)C2)ccn1 | -7.348 |
| N#Cc1cccnc1NCCNC(=O)NCCSC(F)(F)F | 18.52 |
| Cc1csc(C2CCCCN2C(=O)CCCn2cccn2)n1 (stereo not drawn) | -9.362 |
| Cc1cccc(CN2CC[C@H]3OCC[C@@]3(C(=O)N3CCOCC3)C2)n1 | 83.3 |
| COCCn1ccnc1C1CCCN(c2ncnc3c2CCC3)C1 (stereo not drawn) | -0.4091 |
| CC(=O)N(Cc1noc(C)n1)C1CCN(Cc2c(C)noc2C)C1 (stereo not drawn) | 106.6 |
| Cc1ccc(CNC(=O)CN2C=Nc3ccccc3S2(=O)=O)s1 | 1.242 |
| CN(C)[C@@H]1CN(Cc2ccoc2)C[C@@H]2CCCO[C@@H]21.O=C(O)C(F)(F)F.O=C(O)C(F)(F)F | -4.757 |
| CS(=O)(=O)c1cccc(S(=O)(=O)NC(=O)c2cscn2)c1 | -9.351 |

| SMILES | Percent Effect [%] |
| --- | --- |
| O=C(CC1CCN(c2cccnn2)CC1)Nc1cccnc1 | 90.02 |
| Cc1nc(NS(=O)(=O)c2cc(Br)ccc2C)no1 | -15.2 |
| Cn1ncc(C(=O)O)c1C(=O)Nc1nc2ccc(Br)cc2s1 | 84.26 |
| CN(C)CCn1ccc(NC(=O)NC(C)(C)c2nccs2)n1 | 4.261 |
| Cc1nc(CN2CC[C@@H](OCC3CC3)[C@@H]2Cc2cccnc2)cs1.O=C(O)C(F)(F)F.O=C(O)C(F)(F)F | 96.59 |
| O=C(Cc1ccc2c(c1)OCO2)N1CCN(c2ccccc2Cl)C(=O)C1 | 2.346 |
| CN(Cc1nc2ccsc2c(=O)[nH]1)CC1CCCCC1 | -1.437 |
| CN(C)c1nccc(C2CN(c3cnccn3)CCO2)n1 (stereo not drawn) | 85.29 |
| CCc1n[nH]c(C2CN(C(=O)c3cnn(CC)c3)CCO2)n1 (stereo not drawn) | 143.5 |
| O=C(Cc1cccnc1)NC1CCCN(CCCc2ccccc2)C1 (stereo not drawn) | 124.1 |
| CS(=O)(=O)N1CCN(Cc2ccc(F)cc2Br)CC1 | 0.07282 |
| CC(O)CN1CCN(Cc2coc(-c3cccc(Cl)c3)n2)CC1 (stereo not drawn) | -12.56 |
| Cc1ccccc1C(NC(=O)CCCS(C)(=O)=O)C(C)(C)C (stereo not drawn) | -11.53 |
| CC(C)C(=O)N1CC2(CCN(CC(C)(C)C)CC2)C1.O=C(O)C(F)(F)F | -18.04 |
| Cc1n[nH]cc1CNC(=O)[C@H]1CCCCN1C(=O)OC(C)(C)C | -12.93 |
| Cc1ccc(CN(CCN(C)C)Cc2ncc[nH]2)s1 | -6.049 |
| CCOc1ncccc1NC(=O)NCC(O)c1ccccc1OC (stereo not drawn) | -2.656 |
| CN1CCC(Cc2nc(-c3cnccn3)n(Cc3ccccc3)n2)CC1 | 21.66 |
| COc1cccc(CN2CCN(c3noc(C(C)C)n3)CC2)c1F | -2.027 |
| COc1ccc(-c2noc(C3CCS(=O)(=O)C3)n2)cc1OC (stereo not drawn) | -2.853 |
| NC[C@H]1CC[C@H](C(NC(=O)CC2CCCC2)c2ccccn2)CC1 (stereo partly drawn) | 151 |
| Cc1ccccc1-n1cnnc1SCC(=O)NCC1CCCO1 (stereo not drawn) | 6.164 |
| COCCCS(=O)(=O)N1CCN(Cc2cccn2C)CC1 | -42.29 |
| CN(CC(=O)N(C)C(c1ccc(Cl)cc1)c1cccnc1)C1CC1 (stereo not drawn) | 97.71 |
| O=C1CCC2(CCCN(C(=O)c3cscn3)C2)CN1CCc1c[nH]cn1 (stereo not drawn) | -10.65 |

| SMILES | Percent Effect [%] |
| --- | --- |
| CC(Nc1ccc(CCN2CCOCC2)cc1)C(=O)N(C)CCC#N (stereo not drawn) | 7.396 |
| CN(C)C(=O)C1CN(c2ncccn2)CCN1C (stereo not drawn) | 84.43 |
| O=C(NCCc1nc(-c2ccccn2)no1)c1ccc(C2CCCO2)s1 (stereo not drawn) | 1.168 |
| CC(C)OCCCNC(=O)N(C)C(C)c1ccc(-n2cncn2)cc1 (stereo not drawn) | -7.098 |
| Cc1nnc(N2CCCC3(CN(Cc4ccc(C)s4)CCO3)C2)o1.O=C(O)C(F)(F)F.O=C(O)C(F)(F)F (stereo not drawn) | -0.4451 |
| COc1cc(C(=O)Nc2c(C)noc2C)ccc1C | 5.924 |
| COc1cccc(-c2cc(-c3nc(CN4CCN(C)CC4)no3)[nH]n2)c1 | 0.4618 |
| COCC(=O)N[C@H](C(=O)NC(C)c1cccc(C)c1C)C(C)C (stereo partly drawn) | 4.041 |
| COc1cc(C2(C(=O)N3CCCC(n4cncn4)C3)CC2)ccc1C (stereo not drawn) | 127.9 |
| Cc1cc(C)c2c(c1)C(CC(=O)O)C(=O)N2 (stereo not drawn) | 1.764 |
| COc1cccc(C2(NC(=O)CCNC(C)=O)CC2)c1 | -8.972 |
| CC(C)n1cc(CN2CCCN(C(=O)c3ccc[nH]3)CC2)cn1 | -9.453 |
| COc1ccc(CN(Cc2cncn2C)CC2CCCO2)c(OC)c1.O=C(O)CC(O)(CC(=O)O)C(=O)O (stereo not drawn) | -9.808 |
| CCOC(=O)c1coc(N2CCN(C(=O)c3cccc(OC)c3)CC2)n1 | -22.87 |
| COCC1CC2(CCN(C(=O)c3ccccc3C)CC2)CN1C(C)C.O=C(O)C(F)(F)F (stereo not drawn) | 101.7 |
| Cc1occc1C(=O)Nc1cc(N2CCNC2=O)ccc1Cl | -16.86 |
| O=c1n(Cc2cccc(C(F)(F)F)c2)nc2ncccn12 | 134.4 |
| NC(=O)NC(=O)CCN1CCC(C(=O)c2cc(F)ccc2F)CC1 | -46.12 |
| O=C(N1CCC(O)(C(F)(F)F)C1)C1(c2cccc(Cl)c2)CC1 (stereo not drawn) | -4.685 |
| Cn1nnc2c1CCN(C(=O)C1CC1)C2COCCN1CCCC1.O=C(O)C(F)(F)F (stereo not drawn) | -5.654 |
| COc1ccc(F)c(-c2cc(C)nc(N)n2)c1 | -7.785 |
| c1cn(Cc2nnc(C3CCN(C4CCCCC4)CC3)n2C2CC2)cn1 | 13.15 |
| NC(=O)C1(c2cnccn2)CCCN1Cc1ccncc1 (stereo not drawn) | 100.7 |
| O=C(Nc1ccc(Cl)cn1)C1CCCN(CCc2ccccn2)C1 (stereo not drawn) | 0.2896 |
| CC(C)NC(=O)[C@@H]1CCO[C@@H]2CCN(c3ncccn3)C[C@@H]21.O=C(O)C(F)(F)F | -3.581 |

| SMILES | Percent Effect [%] |
| --- | --- |
| CC1(C)COCCN1C(=O)CCc1nc(-c2ccc(Cl)cc2)no1 | -5.513 |
| CCN(Cc1ccc2c(c1)OCCO2)C(=O)NC(C)Cn1ccnc1 (stereo not drawn) | 1.976 |
| CC(NC(=O)Nc1ccncc1)c1ccc2c(c1)CC(=O)N2 (stereo not drawn) | 6.994 |
| O=c1cc(N2CCCC2)cnn1CCc1cccc(F)c1 | 9.222 |
| CC(C)n1ccnc1C1CCN(C(=O)c2cc[nH]n2)CC1 | 7.968 |
| CS(=O)(=O)N[C@@H]1CN(Cc2ccc3ncccc3c2)C[C@H]1O | 100.1 |
| CCS(=O)(=O)N1CCC2(CCN(Cc3ccc(C)o3)C2)C1 (stereo not drawn) | -25.86 |
| CCCc1nc(CN2CCOC(Cn3cncn3)C2)cs1 (stereo not drawn) | 112.9 |
| O=C(Nc1ccc(I)cc1C(=O)NCCN1CCOCC1)c1ccco1 | 13.86 |
| COCc1nc(C(=O)NS(=O)(=O)c2ccc(C)cc2C)cs1 | -13.89 |
| CSCC(CCO)NC(=O)Nc1cccc(Br)c1 (stereo not drawn) | -3.109 |
| CCCOC1CCCN(c2ncnc3c2CCN(C(=O)C2CC2)C3)C1 (stereo not drawn) | 1.517 |
| Cc1cccc(CN2CCc3c(nc(N4CCCCC4C)[nH]c3=O)C2)n1 (stereo not drawn) | -2.625 |
| Cl.NCC(=O)N1CCCC1c1n[nH]cc1-c1ccccc1F (stereo not drawn) | 132.3 |
| O=C(O)CCc1cc2n(n1)CCCN(C(=O)c1ccc(F)cc1F)C2 | -66.14 |
| c1ccc(Cn2cc(CNc3ncnc4c3CCNCC4)cn2)cc1 | 100.8 |
| CC(C)(CO)NC(=O)C1CCC(=O)N(Cc2ccc(Cl)cc2)C1 (stereo not drawn) | -2.281 |
| CCCC(=O)NCC1CCCN(Cc2cc(C)c(C)o2)C1 (stereo not drawn) | -7.568 |
| Cc1noc(C)c1CCC(=O)N[C@@H]1CCC[C@@H](Oc2cccnc2)[C@@H]1O | 114.3 |
| CN(Cc1csc(-c2cccs2)n1)C(=O)CCn1ccc(=O)[nH]c1=O | -14.37 |
| COc1ccccc1NC(=O)C1(c2ccccc2)CCOCC1 | 98.14 |
| COc1ccccc1C(=O)N1CC(=O)N(Cc2ccco2)CC(O)C1 (stereo not drawn) | 85.9 |
| CCCC(C)NCc1cccnc1N1CCN(c2ccccn2)CC1 (stereo not drawn) | 8.499 |
